# Values of other authors, collected in PubChem BioAssay AID977611.
# In all, about 3,900 compounds went through this assay and about 3,900 (100%) were called active. The limit is not given here; nearly all actives have Kd up to about 4200 µM. The set was probably picked from earlier hits. The list shows a part of the results. Where a SMILES comes first, the peptide text is derived from it. Non-standard residues stand in square brackets, D forms with d. Square brackets hold non-standard residues; d marks the D form. Residues, ends and D or L forms follow the SMILES beside them. Peptide text beside a SMILES is read from it. [ ]: non-standard residue; d: D form. Thr(P(OH)3+) = C[C@@H](O[P+](O)(O)O)[C@H](N)C(=O)O; Lys(Me3) = C[N+](C)(C)CCCC[C@H](N)C(=O)O; Orn(CH(NH2)2) = NC(N)NCCC[C@H](N)C(=O)O; Lys(Me2) = CN(C)CCCC[C@H](N)C(=O)O
# Assay: PubChem AID 977611
# Conditions: PDB protein-ligand complexes, literature Kd
compound,measurement,setting,value
N[C@@H](CCC(=O)N[C@@H](CS)C(=O)NCC(=O)O)C(=O)O,Kd,"protein: mitochondrial ABC transporter, Atm1, PDB entry 4myh",23 µM (active)
same,Kd,"protein: protein yqjG, PDB entry 4g0l",6.5 µM (active)
CNC(CSSC[C@H](NC(=O)CC[C@H](N)C(=O)O)C(=O)NCC(=O)O)C(=O)NCC(=O)O (some centres not stated),Kd,"protein: PUTATIVE AMINO ACID BINDING PROTEIN, PDB entry 4c0r",12.2 µM (active)
CC(C)C[C@H](NC(=O)[C@H](CC(C)C)NC(=O)[C@H](CCC(=O)O)NC(=O)[C@@H](N)CO)C(=O)N[C@@H](CCCCN)C(=O)N[C@@H](Cc1ccc(O)cc1)C(=O)N[C@@H](CC(C)C)C(=O)N[C@H](C(=O)N[C@H](C(=O)O)[C@@H](C)O)[C@@H](C)O (H-SELLKYLTT-OH),Kd,"protein: the ligand binding domain (LBD) of the estrogen-related receptor ? (ERR?, NR3B1), PDB entry 1xb7",0.6 µM (active)
H-SQEKFFQELFDS-OH,Kd,"protein: Peroxisomal Membrane Anchor Protein Pex14, PDB entry 2w85",9.17 µM (active)
NS(=O)(=O)c1ccc(CNc2ncnc(NCc3ccccc3)c2[N+](=O)[O-])cc1,Kd,"protein: human carbonic anhydrase II, PDB entry 3mhm",0.1 µM (active)
CC(C)[C@H](NC(=O)[C@H](CCCC[N+](C)(C)C)NC(=O)[C@H](CO)NC(=O)[C@H](CCCN=C(N)N)NC(=O)[C@H](C)NC(=O)[C@H](C)NC(=O)[C@@H](N)CCCN=C(N)N)C(=O)O (tested in a mixture with another compound) (H-RAARS[Lys(Me3)]V-OH),Kd,"protein: Chromodomain-helicase-DNA-binding protein 1 CHD1, PDB entry 4nw2",29 µM (active)
CC(C)[C@H](NC(=O)[C@H](CCCCN(C)C)NC(=O)[C@H](CO)NC(=O)[C@H](CCCN=C(N)N)NC(=O)[C@H](C)NC(=O)[C@@H](NC(=O)[C@@H](N)CCCN=C(N)N)[C@@H](C)O)C(=O)O (H-RTARS[Lys(Me2)]V-OH),Kd,"protein: Chromodomain-helicase-DNA-binding protein 1 CHD1, PDB entry 4o42",22 µM (active)
CC[C@H](C)[C@H](NC(=O)[C@@H](N)CC(N)=O)C(=O)N[C@H](C(=O)N[C@@H](CCC(N)=O)C(=O)N1CCC[C@H]1C(=O)N[C@H](C(=O)N[C@@H](CCC(N)=O)C(=O)N[C@@H](CCC(N)=O)C(=O)N[C@@H](CO)C(=O)N[C@H](C(=O)O)[C@@H](C)O)[C@@H](C)O)[C@@H](C)O[P+](O)(O)O (H-NI[Thr(P(OH)3+)]QPTQQST-OH),Kd,"protein: Rad53 FHA1 domain, PDB entry 2jqi",10 µM (active)
CC[C@H](C)[C@H](NC(=O)[C@@H](N)CC(N)=O)C(=O)N[C@H](C(=O)N[C@@H](CCC(N)=O)C(=O)N1CCC[C@H]1C(=O)N[C@H](C(=O)N[C@@H](CCC(N)=O)C(=O)N[C@@H](CCC(N)=O)C(=O)N[C@@H](CO)C(=O)N[C@H](C(=O)O)[C@@H](C)O)[C@@H](C)O[P+](O)(O)O)[C@@H](C)O[P+](O)(O)O (H-NI[Thr(P(OH)3+)]QP[Thr(P(OH)3+)]QQST-OH),Kd,"protein: the yeast Dun1 FHA domain, PDB entry 2jql",0.3 µM (active)
Cn1c[n+]([C@@H]2O[C@H](CO[P+](O)(O)O[P+](O)(O)O[P+](O)(O)O)[C@@H](O)[C@H]2O)c2c1C(=O)NC(N)N2 (some centres not stated),Kd,"protein: rRNA N-glycosidase, PDB entry 4emr",0.0321 µM (active)
Cn1c[n+]([C@@H]2O[C@H](CO[P+](O)(O)O[P+](O)(O)O)[C@@H](O)[C@H]2O)c2c1C(=O)NC(N)N2 (some centres not stated),Kd,"protein: rRNA N-glycosidase, PDB entry 4emf",0.0839 µM (active)
C[C@H]1COCCN1C[C@H]1CN(S(=O)(=O)c2cccs2)CCN1c1ccc([C@@](C)(O)C(F)(F)F)cc1,Kd,"protein: Glucokinase regulatory protein, PDB entry 4ly9",0.007 µM (active)
COC(=O)c1cc(Nc2ncnc3[nH]ccc23)ccc1Br,Kd,"protein: TAU-TUBULIN KINASE 1, PDB entry 4btm",4.1 µM (active)
CC[C@H](C)[C@H](NC(=O)[C@H](CC(C)C)NC(=O)[C@H](CCCNC(N)N)NC(=O)[C@@H](N)CC(N)=O)C(=O)N[C@@H](CC(C)C)C(=O)O (H-N[Orn(CH(NH2)2)]LIL-OH),Kd,"protein: Chaperone protein DnaK, PDB entry 4ezy",2.26 µM (active)
CC[C@H](C)[C@H](NC(=O)[C@H](C)NC(=O)[C@H](CCC(=O)O)NC(=O)[C@H](CCCNC(N)N)NC(=O)[C@H](CC(C)C)NC(=O)[C@H](Cc1ccc(O)cc1)NC(=O)[C@H](CCCNC(N)N)NC(=O)[C@H](CC(=O)O)NC(=O)[C@H](CC(=O)O)NC(=O)[C@@H](N)CC(=O)O)C(=O)N[C@@H](CCC(N)=O)C(=O)N[C@@H](CCC(=O)O)C(=O)N[C@@H](Cc1ccc(O)cc1)C(=O)N[C@@H](CC(=O)O)C(=O)N[C@@H](CC(N)=O)C(=O)N[C@H](C(=O)N[C@@H](C)C(=O)N[C@@H](CCCCN)C(=O)O)[C@@H](C)CC (H-DDD[Orn(CH(NH2)2)]YL[Orn(CH(NH2)2)]EAIQEYDNIAK-OH),Kd,"protein: N terminal domain of Harmonin, PDB entry 2kbr",25.4 µM (active)
CC[C@H](C)[C@H](NC(=O)[C@@H](N)CCCNC(N)N)C(=O)N[C@@H](CCC(N)=O)C(=O)N[C@@H](CCCNC(N)N)C(=O)N[C@@H](CC(N)=O)C(=O)N[C@@H](CCCCN)C(=O)N[C@@H](C)C(=O)N[C@@H](C)C(=O)N[C@@H](C)C(=O)N[C@@H](CC(C)C)C(=O)N[C@@H](CC(C)C)C(=O)N[C@@H](CCCNC(N)N)C(=O)N[C@@H](CC(C)C)C(=O)N[C@@H](C)C(=O)N[C@@H](C)C(=O)N[C@@H](CCCNC(N)N)C(=O)O (H-[Orn(CH(NH2)2)]IQ[Orn(CH(NH2)2)]NKAAALL[Orn(CH(NH2)2)]LAA[Orn(CH(NH2)2)]-OH),Kd,"protein: RPA32(C-terminal domain of Replication protein A,172-270), PDB entry 1dpu",1 µM (active)
